From PubChem
Only some compounds are listed: those with a hit (about 8.7% of all), similar ones and a draw of the others.
Pf growth 48h = P. falciparum growth inhibition at 48 hours (one generation); P. falciparum luciferase growth in erythrocytes, 48 h; Potency, µM (top dose mostly 28.7 µM), without a hit: at the top dose activity change, negative = inhibition, hits mostly inhibitors; 310,000 compounds, 5.9% hits
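In quantitative HTS format, infected erythrocytes bearing luciferase-reporter parasites were treated for a single generation at 37 C. Luminescence after adding detection reagent served as the growth measure.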
Pf growth 96h = P. falciparum growth inhibition at 96 hours; Potency, µM (titrated, usually from 28.7 µM), inactives show top-dose activity change, negative = inhibition, usual class: inhibitors; AID 504834; P. falciparum luciferase reporter growth, 96 h; 320,000 compounds, 6.9% hits
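Infected RBCs, 2% Hct / 0.05% parasitemia final; luciferase-reporter P. falciparum; cpd 96 h, 37 C, 5% CO2; luciferase detection reagent; luminescence.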
AMA1-RON2 inh = AMA1-RON2 (P. falciparum) interaction inhibition | 360,000 compounds, 0.2% hits | AlphaScreen AMA1-biotinylated RON2 peptide binding | AID 720542 | Potency, µM (series often up to 58.2 µM), inactives show top-dose activity change, negative = inhibition, actives largely listed as inhibitors;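 further: 0% = vehicle wells and -100% = peptide control; nearly all actives have a fitted effect of over 45% in size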
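AMA1 (3D7) with his tag at 25 nM final met compounds first, then biotinylated RON2 peptide at 25 nM; detection used donor plus acceptor beads, 10 µg/mL apiece, read by AlphaScreen after 30 min at room temperature.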
VACV mCherry inh = vaccinia inhibition (mCherry reporter); Vaccinia virus mCherry reporter infection, fluorescence; Potency, µM (doses to about 36.5 µM), inactives show at the top dose activity change, negative = inhibition, hits mostly inhibitors; 310,000 compounds, 0.63% hits; AID 720579; calls by dose curve; tested in A549 cells; further: nearly all actives have a fitted effect of over 35% in size
VACV Venus inh = vaccinia inhibition (Venus reporter); Vaccinia virus Venus reporter expression, fluorescence; Potency, µM (titrated, usually from 36.5 µM), without a hit: top-dose activity change, negative = inhibition, most hits filed as inhibitors; 330,000 compounds, 0.46% hits; calls by dose curve; tested in A549 cells; further: nearly all actives have a fitted effect of over 30% in size
An asterisk follows results filed as active; [ ] = another dose, or the depositor's remark. Unless noted, the call rests on the fitted dose curve; in most records, active means well fitted curve in the direction sought with a large enough effect; inconclusive means small, poorly fitted or top-dose-only effect, or another doubt; inactive means no such curve, though single readings can be large; an effect the other way counts as inactive or inconclusive. Unless noted, on the % scale 0 is the no-effect control and ±100 the full control effect; potency means the concentration at half of the fitted maximal effect.

What do the screens show for `COc1ccccc1-n1cnc2cc(NC(=O)c3ccco3)ccc21`?
Pf growth 48h: -19%; AMA1-RON2 inh: -3%; VACV mCherry inh: inactive; VACV Venus inh: -18%

How did COc1ccc(Cl)cc1NC(=O)CN1c2ccccc2S(=O)(=O)c2ccccc21 do in these assays?
VACV mCherry inh: -3%; VACV Venus inh: -2%

How did Cc1ccc(CNC(=O)C(=O)NCCC2CCCCN2S(=O)(=O)c2cccs2)cc1 (stereo not drawn) do in these assays?
Pf growth 48h: inconclusive; Pf growth 96h: inconclusive; AMA1-RON2 inh: 7%; VACV mCherry inh: -23%; VACV Venus inh: -21%

How did CC(C)C(C)(C#N)NC(=O)CSc1nc2scc(-c3ccco3)c2c(=O)n1-c1ccccc1 (stereo not drawn) do in these assays?
Pf growth 48h: 9.3µM*; Pf growth 96h: inconclusive; AMA1-RON2 inh: -16%; VACV mCherry inh: -17%; VACV Venus inh: -8%

Results for COc1ccc2nc(N3CCCC3)c(C#N)cc2c1 ?
Pf growth 96h: 8.3µM*; AMA1-RON2 inh: 39%

Results for COc1ccc(C2=NN(C(=S)Nc3ccccc3)C(c3ccccc3)C2)cc1 (stereo not drawn) ?
Pf growth 48h: 15µM*; Pf growth 96h: 44%; AMA1-RON2 inh: -12%; VACV mCherry inh: -12%; VACV Venus inh: -11%

Results for CCC(=O)N1CCc2cc(Br)cc(S(=O)(=O)C3(C(=O)OC)CC3)c21 ?
Pf growth 48h: 4.1µM*; Pf growth 96h: inconclusive; AMA1-RON2 inh: 10%; VACV Venus inh: -17%

How did C=CCn1c(O)c(/C(C)=N/N2CCCCCC2)c(=O)[nH]c1=O do in these assays?
Pf growth 48h: 7%; Pf growth 96h: -17%; AMA1-RON2 inh: -15%; VACV mCherry inh: -4%; VACV Venus inh: -11%

How did CCN(Cc1ccc(C#CCCO)cc1)CC1CCCN(CCc2cccc(F)c2)C1 (stereo not drawn) do in these assays?
Pf growth 48h: 4.7µM*; Pf growth 96h: -22%; AMA1-RON2 inh: -12%

What do the screens show for `COc1ccc(C2=NOC(Cn3nc(-c4ccccc4)cc3C(=O)NCc3ccc(C)cc3)C2)cc1` (stereo not drawn)?
AMA1-RON2 inh: 0%; VACV mCherry inh: inactive; VACV Venus inh: -7%

Results for Cc1ccc(C(=O)N2CCN(C)CC2)cc1S(=O)(=O)N1CCCCCC1 ?
Pf growth 48h: -28%; Pf growth 96h: 2.3µM*; AMA1-RON2 inh: -9%; VACV mCherry inh: -6%; VACV Venus inh: 0%

Results for Cc1cc(C)c2[nH]c(=O)c(CN(Cc3ccc4c(c3)OCO4)Cc3nnnn3C3CCCC3)cc2c1 ?
Pf growth 48h: 12µM*; Pf growth 96h: 0%; AMA1-RON2 inh: -13%; VACV mCherry inh: -27%; VACV Venus inh: -26%

Results for Cc1ccc(OCc2nc(-c3ccc(C(=O)NCCc4ccc(Cl)cc4)cc3)oc2C)cc1 ?
VACV mCherry inh: 0%; VACV Venus inh: -4%

How did COc1ccc(CN(Cc2cc3cc(OC)c(OC)cc3[nH]c2=O)C(=O)NC2CCCCC2)cc1 do in these assays?
Pf growth 96h: 1.7µM*; AMA1-RON2 inh: -4%

How did CCOc1ccc(NCc2nc3ccccc3n2CCOc2ccccc2)cc1 do in these assays?
Pf growth 48h: 79%; Pf growth 96h: 6.6µM*; AMA1-RON2 inh: 14µM*; VACV mCherry inh: -26%; VACV Venus inh: inconclusive

What do the screens show for `CC1CN(C)C(C)C/C1=N\Oc1ccc([N+](=O)[O-])cc1` (stereo not drawn)?
Pf growth 48h: 20%; Pf growth 96h: 1µM*; AMA1-RON2 inh: -12%; VACV mCherry inh: -1%; VACV Venus inh: -5%

Results for Cc1nn(-c2ccccc2)c2sc(C(=O)Nc3cccc(Cl)c3)cc12 ?
VACV mCherry inh: -27%; VACV Venus inh: -16%

What do the screens show for `COc1cc(/C=N\NC(=O)c2ccc(-c3ccccc3)cc2)cc(Br)c1O`?
Pf growth 48h: -20%; Pf growth 96h: 2%; AMA1-RON2 inh: -16%; VACV mCherry inh: inconclusive; VACV Venus inh: -21%

Results for O=C(Nc1ccc([N+](=O)[O-])cc1)Nc1ccc(Cl)cc1F ?
Pf growth 48h: 4.1µM*; Pf growth 96h: 33%; AMA1-RON2 inh: -2%; VACV mCherry inh: -9%; VACV Venus inh: -4%

Results for C#CCOCCOCCOCCNc1nc(N2CCN(C(=O)Cn3cc(CCCCN)nn3)CC2)nc(N2CCN(C(=O)Cn3cc(CC(C)O)nn3)CC2)n1 (stereo not drawn) ?
Pf growth 48h: 11%; Pf growth 96h: -18%; AMA1-RON2 inh: 0%; VACV mCherry inh: -16%; VACV Venus inh: -11%

Results for COc1cc(CNC2CCCc3ccccc32)cc(OC)c1OC (stereo not drawn) ?
Pf growth 48h: inconclusive; Pf growth 96h: inconclusive; AMA1-RON2 inh: 12%; VACV mCherry inh: -15%; VACV Venus inh: -11%
